A selection: hits, their analogues and other compounds. The true share with any hit is near 2.9%.
ATXN2 expr inh = reduces ATXN2 reporter expression in HEK-293 cells; HEK-293 ATXN2-luciferase reporter, luminescence, 24 h; Potency, µM (highest dose often 57 µM), inactives show at the top dose activity change, negative = inhibition, actives largely listed as inhibitors; actives 0.72% (n = 360,000); AID 1745845; note: % is set by controls: 0 for no effect and ±100 for the full control effect; nearly all actives have a fitted effect of over 55% in size
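qHTS (up to 57 uM final) was run with 24 h compound exposure of reporter cells at 37 °C. Each well was multiplexed: SteadyGlo luminescence measured ATXN2-luciferase expression after a fluorogenic Gly-Phe-AFC viability readout (25 uM final).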
S2 tox = cell viability loss in ATXN counter-screen. S2 cells (HEK-293 line with an ATXN2-luciferase reporter) viability, CellTiter-Fluor protease fluorescence, 24 h. Potency, µM (doses to about 56.7 µM), hits mostly cytotoxic. actives 0.49% (n = 400,000). AID 651635; note: nearly all actives have a fitted effect of over 40% in size
Nrf2 activator = Nrf2 pathway activation; actives 0.31% (n = 410,000); Potency, µM (series often up to 46.1 µM), for the others: at the top dose activation, most hits filed as activators; AREc32 ARE-luciferase reporter (MCF7-derived line), luminescence, 24 h; note: % of control where 0% means no effect; nearly all actives have a fitted effect of over 65% in size
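Each well held 1000 AREc32 cells, which were incubated with compound for 24 hr at 37 deg C after overnight attachment, and ARE reporter activity was quantified by firefly luciferase luminescence.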
A549 tox = A549 cytotoxicity, counter-screen for Nrf2 inhibitors | Potency, µM (doses to about 46 µM), for the others: at the highest dose activity change, negative = cytotoxicity, most hits filed as inhibitors | actives 0.16% (n = 390,000) | A549 ARE-Fluc cells, CellTiter-Fluor viability, 18-24 h; note: % is set by controls: 0 for no effect and ±100 for the full control effect
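A549 ARE-Fluc cells in 5% FBS OPTI-MEM, 5000 cells/well, rested 2 h then exposed to compounds in concentration-response for 18-24 h at 37 °C. Viability by CellTiter-Fluor fluorescence (Ex 405/Em 525) after 30 min; luciferase luminescence (BugLite, 15 min, RT) read afterwards.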
Nrf2 inh = Nrf2 pathway inhibition; actives 2.1% (n = 360,000); A549 ARE-Fluc reporter, luciferase luminescence, 18-24 h; AID 504444; Potency, µM (titrated, usually from 46 µM), for the others: top-dose activity change, negative = inhibition, usual class: inhibitors; note: % is set by controls: 0 for no effect and ±100 for the full control effect; nearly all actives have a fitted effect of over 60% in size
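Two sequential reads on A549 ARE_Fluc cells exposed to compound for 18-24 h: a CellTiter-Fluor fluorescence read for viability, then a luciferase luminescence read for Nrf2/ARE activity.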
An asterisk follows results filed as active; i = inactive; ? = inconclusive; nt = not tested or not shown; [ ] = remark or other dose. Calls come from the whole dose curve; as a rule, active = well fitted curve in the direction sought with a large enough effect; inconclusive = small, poorly fitted or top-dose-only effect, or another doubt; inactive = no such curve, though single readings can be large; an effect the other way counts as inactive or inconclusive. Potency is the fitted concentration of half-maximal effect.

SMILES	ATXN2 expr inh	S2 tox	Nrf2 activator	A549 tox	Nrf2 inh
COc1c(Cl)cc(Cl)cc1/C=C/C(=O)c1ccc(NC(=O)c2cccs2)cc1	13µM*	16µM*	?	?	?
C/C(=C(\CCOC(=O)c1ccccc1)SS/C(CCOC(=O)c1ccccc1)=C(/C)N(C=O)Cc1cnc(C)nc1N)N(C=O)Cc1cnc(C)nc1N	nt	i	nt	nt	nt
CNC(=S)N1CCN(S(=O)(=O)c2ccc3ccccc3c2)CC1	-11%	i	2%	2%	23µM*
COc1cc2c(cc1OC)CN(C(=O)[C@H](C)N[C@@H](CCc1ccccc1)C(=O)O)[C@H](C(=O)O)C2	10%	i	nt	nt	nt
COc1ccc(S(=O)(=O)c2cnc3ccccc3n2)cc1	15%	i	18µM*	-3%	-3%
CC(C)(C)C(=O)NC(=S)NNC(=O)C(c1ccccc1)c1ccccc1	-24%	i	-1%	-26%	21µM*
CC(C)(C)c1ccc(Cn2nnc3c(=O)[nH]c(C4CCCN(C(=O)c5cccs5)C4)nc32)cc1 (stereo unspecified)	-17%	i	2%	-18%	23µM*
COC(=O)c1sccc1NC(=O)c1ccccc1[N+](=O)[O-]	-9%	?	11µM*	-2%	-1%
Cc1ccc(NC(=O)CSc2ccccc2NC(=O)c2ccccc2)cc1Cl	0%	i	4%	-23%	?
CC(=O)N1c2ccc(S(=O)(=O)N3CCC(C(=O)Nc4ccc(C)cn4)CC3)cc2CC1C (stereo unspecified)	?	i	0%	-10%	15µM*
CC(/C=N/n1cnnc1)=C\c1ccco1	8%	i	11µM*	-1%	12%
CCN(CC)CCN(C)C(=O)c1ccc(-c2ccccc2)nc1N(C)C	nt	i	nt	nt	nt
COc1cccc(C2c3c(ncn(CCCN4CCOCC4)c3=N)Oc3ccc4ccccc4c32)c1 (stereo unspecified)	nt	nt	nt	15µM*	-125%
Cc1ccc(S(=O)(=O)N2CCN(c3nc(C#N)nc4ccccc34)CC2)cc1	nt	nt	nt	8%	-11%
COc1ccc(NC(=O)c2noc3c2CCC3)cc1	-16%	i	0%	?	?
O=C(CSC1=NCCS1)c1ccc(Cl)cc1	-7%	i	2%	-19%	13µM*
COc1cc(CNc2nc(C)c(-c3ccn(CC4CCCN(C)C4)n3)s2)ccc1F (stereo unspecified)	nt	i	nt	nt	nt
COC(=O)c1cc(NC(=O)CN(c2ccccc2OC)S(=O)(=O)c2ccccc2)ccc1Cl	2%	i	0%	2%	?
Cc1cc(Br)cn2c(Cc3ccccc3)c(-c3ccco3)nc12	14%	?	10µM*	nt	nt
CCN1/C(=C2/SC(=S)N(C)C2=O)C=Cc2cc(C)ccc21	35%	i	0%	5%	7%
Cc1ccc(N2CCN(C(=O)c3cnc(N4CCCCC4)c4ccccc34)CC2)c(C)c1	nt	nt	-1%	-3%	nt
Cc1cc(NC(=O)CSc2nc(C(C)C)nc3sc(C)c(C)c23)no1	-13%	i	-1%	?	15µM*
O=C(OCC#CCSc1nnc(-c2cccc3ccccc23)o1)c1cc2ccccc2s1	47%	nt	nt	-7%	7%
O=C(NC1CC(=O)N(c2cccc(F)c2)C1)C1CCCC1 (stereo unspecified)	nt	nt	0%	-1%	nt
CN1CCCC(CN(C)C(=O)c2cnn(-c3nccc(-c4ccccc4C(F)(F)F)n3)c2C2CC2)C1 (stereo unspecified)	nt	i	nt	nt	nt
SMILES	ATXN2 expr inh	S2 tox	Nrf2 activator	A549 tox	Nrf2 inh
Cc1ccc(Cc2nc3ccccc3nc2SCC(=O)N2CCN(c3ccccc3F)CC2)cc1	nt	nt	-1%	7%	nt
O=C(Cn1nnc(-c2ccc(CN3CCOCC3)cc2)n1)Nc1nc(-c2ccccc2)cs1	-10%	i	2%	-1%	16µM*
Cc1ccc(C(=O)/C=C/C(=O)O)cc1	nt	i	22µM*	12%	4%
Cc1ccc(C=Cc2ccccn2)cc1	nt	i	?	nt	nt
COc1ccc(C(=O)Nc2sc3c(c2C#N)CCN(C(C)=O)C3)cc1	7%	i	-1%	-11%	?
CCOc1cccc(CNCCO)c1OCc1ccc(Cl)cc1Cl	-31%	?	11%	1%	-2%
COc1ccc2oc(=O)c(C(=O)Nc3cccc(C(=O)O)c3)cc2c1	0.89µM*	i	-3%	2%	?
Cc1c(NC(=O)c2cccs2)cccc1-c1nc2cc(Cl)ccc2o1	-7%	i	19%	-2%	?
O=C(CO)[C@@H](O)[C@H](O)[C@@H](O)CO	2%	i	nt	nt	nt
CC(=O)c1ccc(OCC(O)CN2CCN(S(=O)(=O)c3c(C)c(C)cc(C)c3C)CC2)cc1 (stereo unspecified)	0%	i	3%	?	26µM*
CCOC(=O)c1ccc(N2C(=O)c3n[nH]c(-c4ccco4)c3C2c2ccc(C)cc2)cc1 (stereo unspecified)	?	28µM*	-3%	-24%	?
Cc1ccc[n+](CC(=O)c2ccc(Br)cc2)c1	151%	i	1%	-4%	23µM*
COc1coc(C(O)CN)cc1=O (stereo unspecified)	0%	i	-1%	6%	-3%
CCCC(=O)N1CCN(c2ccc(NC(=O)c3cc4ccccc4o3)cc2Cl)CC1	14µM*	18µM*	-4%	?	13µM*
O=[N+]([O-])c1ccc(C[n+]2ccccc2)cc1	2%	i	0%	0%	21µM*
CN(Cc1ccc(OC(F)F)cc1)C(=O)c1ccc(S(=O)(=O)N(C)c2ccccc2)cc1	-28%	i	1%	-6%	?
O=C(CSc1nc2ccccc2n1S(=O)(=O)c1cccc([N+](=O)[O-])c1)NCCc1ccccc1	-26%	i	0%	?	18µM*
COc1ccc(CCc2nc(-c3ccc(-n4cccc4)cc3)no2)cc1	-10%	i	0%	-10%	16µM*
C[C@]12CCC(=O)C=C1[C@@H]1CC1[C@H]1[C@H]3[C@@H]4C[C@H]4[C@@]4(CCC(=O)O4)[C@@]3(C)CC[C@H]12 (stereo partly specified)	-17%	nt	nt	nt	nt
CC(C)c1ccc(N(C(=O)c2snc(C(N)=O)c2N)C(C(=O)NCC2CCCO2)c2ccc(N(C)C)cc2)cc1 (stereo unspecified)	-7%	i	0%	?	18µM*
COc1ccc(C=O)cc1COc1ccc(NC(C)=O)cc1	nt	nt	nt	0%	4%
Cc1ccccc1Nc1c(-c2cccnc2)nc2cccc(C)n12	?	?	8%	-11%	?
